# Screens: PubChem BioAssay, several laboratories
# In the library only some 1.1% were active in any assay of this set; here they are far more common.
# MIN6 prolif-1: induces beta-cell replication in MIN6 cells. MIN6 cells proliferation, ATPlite luminescence, 48 h; cells starved in 0.2% serum; 100% = growth in 10% serum. actives 0.29% (n = 330,000). proliferation, % at 10 µM. AID 2380;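 active means compounds whose signal lies at least 3.5 SD above the mean of all wells on their plate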;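 further: 0% = DMSO-treated cells in low-serum medium and 100% = 10% serum control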
# Bfl-1 A1 inh: inhibitors of the anti-apoptotic protein A1, read as caspase activation; caspase activation, % (concentration not given with the values); actives 0.066% (n = 330,000); MEF A1-2A-BIM cells, Caspase-Glo 3/7 luminescence, 3 h; percent of clofoctol response, vehicle zero;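 active means over half of replicate activation scores above 10%, or exactly half above 10 with the replicate mean above 10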
# APOBEC3A inh: blocks human APOBEC3A ssDNA deamination | actives 0.41% (n = 330,000) | recombinant A3A, FAM/TAMRA ssDNA deamination fluorescence | inhibition, % at 20 µM | P31941;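 active means at least 40% inhibition at 20 µM here, with at most 30% in a related deaminase screen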;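 further: plate controls were A3A with DMSO for no effect and wells lacking A3A enzyme for full effect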
# Target sequence (P31941 whole entry, looked up): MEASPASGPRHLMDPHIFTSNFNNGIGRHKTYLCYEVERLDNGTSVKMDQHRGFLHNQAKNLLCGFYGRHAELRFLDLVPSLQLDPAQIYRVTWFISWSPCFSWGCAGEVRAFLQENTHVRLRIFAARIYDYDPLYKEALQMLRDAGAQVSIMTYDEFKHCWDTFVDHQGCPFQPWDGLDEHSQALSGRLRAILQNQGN
# A3G deaminase: inhibitors of human APOBEC3G DNA deaminase; Q9HC16; recombinant A3G, ssDNA deamination FAM/TAMRA fluorescence; actives 0.28% (n = 330,000); AID 493012; inhibition, % at 20 µM;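 active means inhibition of at least 40% at 20 µM, with no more than 30% in the related APOBEC3A deaminase screen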;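 further: plate controls were DMSO wells with A3G for no effect and wells lacking A3G enzyme for full effect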
# Target sequence (Q9HC16 whole entry, looked up): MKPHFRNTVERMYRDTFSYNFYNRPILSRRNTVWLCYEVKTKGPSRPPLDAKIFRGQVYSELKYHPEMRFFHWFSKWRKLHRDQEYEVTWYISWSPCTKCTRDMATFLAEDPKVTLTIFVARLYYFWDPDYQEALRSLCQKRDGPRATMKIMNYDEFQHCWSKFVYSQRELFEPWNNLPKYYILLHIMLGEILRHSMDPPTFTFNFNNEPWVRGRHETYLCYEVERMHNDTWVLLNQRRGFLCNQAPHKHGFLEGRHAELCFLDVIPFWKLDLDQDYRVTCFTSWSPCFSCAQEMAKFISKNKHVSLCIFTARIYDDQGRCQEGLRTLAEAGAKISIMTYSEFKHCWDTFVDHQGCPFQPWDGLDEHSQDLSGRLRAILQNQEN
# MIN6 prolif-2: MIN6 beta-cell replication induction, confirmed; shares compounds with MIN6 prolif-1; MIN6 beta-cell proliferation, ATPlite luminescence, 48 h; cells kept in 0.2% serum; scaled between 0.2% and 10% serum; proliferation increase, % at 50 µM; 920 tested, under 10 active;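 active means proliferation increase above 40% at any of the four tested concentrations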
# Active calls of the source: *; ? = inconclusive; nt = no result given.
SMILES,MIN6 prolif-1,Bfl-1 A1 inh,APOBEC3A inh,A3G deaminase,MIN6 prolif-2
CCNC(=O)COC(=O)c1ccc(S(=O)(=O)N2CCCCCC2)cc1,5.4*,-0.7,3.1,-2.0,0.4
CC(C)CC(C(=O)NC1CCCCC1)N(Cc1cccs1)C(=O)c1snc(C(N)=O)c1N (stereo not drawn),7.1*,0.7,-0.6,-7.2,-6.4
O=C(CCc1ccccn1)N1CCCC(N2CCN(c3cccc(C(F)(F)F)c3)CC2)C1 (stereo not drawn),-2.1,0.1,-1.7,-5.4,nt
Cc1sc2nc(SCC(=O)N3CCOCC3)[nH]c(=O)c2c1-c1ccccc1,-1.2,0.0,-2.5,-8.1,nt
C=CCOn1c(=O)c(-c2ccc(Br)cc2)[n+]([O-])c2ccccc21,8.9*,-0.2,-1.9,-8.1,-2.0
O=C1CCCN1c1ccc(Br)cc1,7.2*,0.6,-2.9,-5.0,-1.5
COc1ccc(-c2cc(=O)oc3cc4occ(C)c4cc23)cc1,2.6,-0.5,4.4,-2.9,nt
Cc1coc2cc3oc(=O)cc(C)c3cc12,7.3*,0.4,0.8,1.9,3.6
CCN(C(=O)COC(=O)C1CCN(S(=O)(=O)c2cccs2)CC1)c1ccccc1,3.9,1.5,2.3,-3.7,nt
C=C(c1ccccc1Cl)[n+]1ccccc1,1.8,-0.3,4.1,-0.7,nt
COCCCNC(=S)NCCCNc1nc2cc3c(cc2cc1C#N)OCO3,5.8*,0.0,-0.9,-4.6,3.8
CC(C)CNC(=O)CN(C1CCCCC1)S(=O)(=O)c1ccccc1,9.1*,-0.9,-2.1,-3.1,2.8
CN1C(=O)N(CC(=O)N2CCN(S(=O)(=O)c3ccc(Cl)s3)CC2)C(=O)C12CCCCC2,-3.2,-0.2,32.1,2.5,nt
Cn1c(=O)c2c(nc(OCc3ccccc3)n2C)n(C)c1=O,15.7*,-0.6,-0.9,-6.3,5.3
Cc1cc(SCC(=O)OCC(=O)N(CCC#N)c2ccccc2)nc2ccccc12,4.0,0.2,-3.1,-7.2,nt
Fc1ccccc1Cn1c2[n+](c3ccc(C(F)(F)F)cc31)CCCCC2,-6.0,-0.8,37.9,17.7,nt
CCN(CC)Cc1c(C(=O)N/N=C/c2ccncc2)nnn1-c1nonc1N,-4.6,-0.2,-0.6,0.3,nt
O=C(NCCc1ccccc1C(F)(F)F)C1CCC(=O)N(CCCN2CCCC2=O)C1 (stereo not drawn),-0.1,0.1,-0.8,-1.2,nt
O=C(NCC(=O)N(Cc1ccccc1)C(C(=O)NC1CCCC1)c1ccco1)c1ccco1 (stereo not drawn),-0.6,-0.7,-1.7,-3.4,nt
Cc1cc(-c2ccccc2)nc(=O)[nH]1,-0.9,?,0.1,-3.0,nt
CC(c1ccco1)N(C(=O)c1ccc(Cl)c([N+](=O)[O-])c1)c1ccccn1 (stereo not drawn),-3.1,0.4,3.4,13.6,nt
O=C(NCC1CCCO1)c1ccccc1OCc1ccc(Cl)cc1 (stereo not drawn),15.3*,0.0,-0.4,-3.6,-4.4
O=C(NCC(=O)N(Cc1ccc(F)cc1)C(C(=O)NC1CCCC1)c1ccco1)c1ccco1 (stereo not drawn),7.1*,-0.7,1.8,-1.5,-2.3
CCN(CC)c1cnn(C/C(=N\OC)c2ccc(Cl)cc2)c(=O)c1Br,7.5*,-0.2,-1.9,-1.4,-6.4
c1cncc(CNc2ncnc3ccc(-c4ccoc4)cc23)c1,15.7*,-2.8,-3.6,-2.9,1.2
SMILES,MIN6 prolif-1,Bfl-1 A1 inh,APOBEC3A inh,A3G deaminase,MIN6 prolif-2
COc1ccccc1CNC(=O)C(=O)Nc1ccc(C(=O)N2CCC(C)CC2)cc1,0.2,0.2,1.8,6.7,nt
COc1cc(Nc2nc3ccccc3n3nnnc23)cc(OC)c1OC,10.3*,0.2,-5.1,-5.6,-6.4
C#CCOC(=O)c1ccc(-n2cncn2)nc1,5.9*,0.1,-0.3,-3.3,-0.7
Cc1ccc(C(=O)C2CCOC(C)(C)C2)cc1 (stereo not drawn),-0.4,-0.1,-0.8,-3.4,nt
CC(C)=CC/C=C1\CCC(C(=O)O)C(C(=O)O)C1 (stereo not drawn),5.5*,-0.1,3.3,1.7,-2.0
COc1ccc(C(C(=O)NCc2ccccc2)N(C(=O)c2snc(C(N)=O)c2N)c2ccccc2OC)cc1OC (stereo not drawn),21.6*,-0.3,-2.9,-10.1,-1.9
CC1CCCN(C(=O)CNC(=O)c2ccco2)C1 (stereo not drawn),-4.1,1.8,5.1,-2.7,nt
Nc1cc(=O)[nH]c(SCC(=O)c2ccc(F)cc2)n1,8.3*,-0.1,2.2,-4.6,-0.4
Cc1[nH]c2ccccc2c1NC(=O)CN1CCN(C(=O)c2ccco2)CC1,-1.7,0.5,-1.7,-8.2,nt
C/C=C(\C)C(=O)Nc1cccc(C2=NOC3(C2)C[C@@H](C(N)=O)N(C(=O)/C(C)=C/C)C3)c1 (stereo partly drawn),-0.5,0.9,-3.4,-10.7,nt
COCCCn1c(=O)/c(=C\c2ccc(OC(F)F)c(OC)c2)s/c1=C(/C#N)C(N)=O,9.0*,-0.4,-1.3,-6.4,-1.2
COc1ccc(CC(=O)N(Cc2ccccc2)C(C)C)cc1,-1.9,0.1,-0.3,12.8,nt
CCOc1ccccc1CNCCOC,3.2,0.1,-2.1,-9.1,nt
Cc1cc(C)nc(N/N=C/c2cc(Br)ccc2O)n1,-2.9,0.4,0.2,-4.1,nt
Cc1ccc(C)c(Cn2c3ccccc3c3cnn(CC(=O)NCCCN4CCCCC4)c(=O)c32)c1,-6.9,0.1,-5.0,-8.8,nt
O=C(CCN1C(=O)/C(=C\c2ccccc2)SC1=S)NNC(=O)c1ccccc1O,-0.6,-0.9,-6.6,-11.0,nt
CCCn1cnc2scc(-c3ccc(C)cc3)c2c1=O,14.1*,-1.0,-2.5,-7.0,-2.5
S=c1[nH]nc(CN2CCCCC2)n1Cc1ccccc1,8.0*,0.6,-1.3,8.4,2.1
O=C(OCc1nnc(-c2ccccc2)o1)c1cccc(-n2cnnn2)c1,11.0*,0.1,-3.4,-3.4,1.2
Cc1ccc(C)c(NC(=O)COC(=O)c2cc(=O)c3ccccc3o2)c1,-1.1,nt,0.1,-2.4,nt
CC1=CCC(C(=O)O)C(C(=O)O)C1 (stereo not drawn),-2.8,1.1,-0.9,-5.8,nt
COCCc1ncc(CN2CCCCC2C(=O)Nc2ccc(Oc3ccccc3)nc2)cn1 (stereo not drawn),10.2*,-0.4,-1.3,-2.6,-1.8
COc1cccc(-c2nc(-c3cccs3)no2)c1,1.2,-14.8,-3.1,-7.6,nt
CN(c1nc2nonc2nc1NC1CC1)C1CCOC1 (stereo not drawn),7.6*,-0.7,-1.3,-5.7,-1.3
CCOC(=O)COc1ccc(C(=O)Nc2cccc(Cl)c2C)cc1,-3.8,-0.3,-0.1,-4.8,nt
Cc1ccc(C(=O)N2CCN(S(=O)(=O)c3ccccc3)CC2)s1,-3.5,-0.9,-4.5,-10.4,nt
CC1(C)CC(=S)Nc2ccccc2S1,10.9*,0.7,2.4,25.0,-5.6
